SMN2 splice up: enhancers of SMN2 splice variant expression; AID 1458; actives 2.8% (n = 210,000); HEK293 SMN2-luciferase splicing reporter, luminescence, 30-36 h; Potency, µM (highest dose often 46.1 µM), inactives show at the highest dose activity change, positive = activation, hits mostly activators; also: % of control where 0% means no effect; nearly all actives have a fitted effect of over 55% in size
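qHTS luciferase splicing reporter: luminescence rises when SMN2 exon 7 is included in transfected HEK293 cells. Compound exposure lasted 30-36 h at 37C, with 4.5 mM final sodium butyrate as control, followed by a ONE-Glo read.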
KinaseGlo FLuc: Kinase-Glo luciferase inhibition (counter-screen). AID 1379. actives 0.28% (n = 200,000). Kinase-Glo luciferase, ATP luminescence, 8 min. Potency, µM (top dose mostly 38.3 µM), without a hit: at the highest dose activity change, negative = inhibition, usual class: inhibitors; also: % is scaled to controls: 0 for no effect and ±100 for the full control effect; nearly all actives have a fitted effect of over 60% in size
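Kinase-Glo luciferase light output from ATP and luciferin was measured with 10 uM ATP, within the enzyme's linear range. Buffer: 50 mM imidazole pH 7.2, 50 mM KCl, 7 mM MgCl2, 0.01% Tween 20, 0.05% BSA; luminescence read after 8 min at ambient temperature.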
Rab9 prom act: activators of Rab9 promoter. AID 485297. Potency, µM (top dose mostly 9.22 µM), for inactives: at the top dose activation, negative = inhibition, usual class: activators. actives 2.8% (n = 320,000). Huh7 Rab9 promoter-luciferase reporter, luminescence, 24 h; also: % of control where 0% means no effect; nearly all actives have a fitted effect of over 60% in size
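Promoter activation is measured as luciferase luminescence in Huh7 cells stably transfected with a Rab9 promoter–luciferase construct, following 24 h compound exposure at 37 °C and 10 min reagent incubation at ambient temperature.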
NPC1 prom act: activators of NPC1 promoter | Huh7 NPC1 promoter luciferase reporter, 24 h | Potency, µM (series often up to 9.22 µM), for inactives: at the top dose activation, actives largely listed as activators | actives 2.4% (n = 320,000); also: % of control where 0% means no effect; nearly all actives have a fitted effect of over 60% in size
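Quantitative HTS used a cell-based reporter: Huh7 cells stably bearing the NPC1 promoter upstream of luciferase were treated with compounds for 24 h, and promoter activation was read as luminescence.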
FLuc counter: inhibits or activates purified firefly luciferase, miR-21 counter-screen; actives 6.9% (n = 360,000); purified FLuc, Km substrates, luminescence inhibition; Potency, µM (highest dose often 57.5 µM), for the others: at the top dose activity change, negative = inhibition, most hits filed as inhibitors; P08659;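 also: plate controls were vehicle for no effect and reference inhibitor for full effect; nearly all actives have a fitted effect of over 55% in size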
Target sequence (P08659 whole entry, looked up): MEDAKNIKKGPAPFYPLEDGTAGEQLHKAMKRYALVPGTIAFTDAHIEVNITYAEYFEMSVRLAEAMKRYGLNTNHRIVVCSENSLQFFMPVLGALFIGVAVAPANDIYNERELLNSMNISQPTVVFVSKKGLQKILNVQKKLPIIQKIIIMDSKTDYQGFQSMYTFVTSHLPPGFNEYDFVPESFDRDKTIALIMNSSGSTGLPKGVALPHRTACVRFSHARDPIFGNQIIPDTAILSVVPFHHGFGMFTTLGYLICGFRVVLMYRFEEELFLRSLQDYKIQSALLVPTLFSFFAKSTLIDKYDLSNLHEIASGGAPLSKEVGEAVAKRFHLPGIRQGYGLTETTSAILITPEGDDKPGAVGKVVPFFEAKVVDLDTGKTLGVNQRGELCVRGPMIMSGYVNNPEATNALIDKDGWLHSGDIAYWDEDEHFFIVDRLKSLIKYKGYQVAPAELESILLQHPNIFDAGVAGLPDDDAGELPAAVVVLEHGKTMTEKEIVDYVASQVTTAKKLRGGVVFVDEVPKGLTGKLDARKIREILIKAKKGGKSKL
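Biochemical qHTS of compounds, final roughly 60 µM downward over six points, against 10 nM purified firefly luciferase using Km concentrations of substrates (10 uM D-luciferin, 10 uM ATP) in Tris acetate pH 7.5 buffer; luminescence output.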
Numbers without * were called inactive; ? = inconclusive; . = no result shown; [ ] = another dose, or the depositor's remark. Compounds with a hit are over-represented: about 7.3% of the library has one in this group of screens. Calls follow the shape of the dose curve; as a rule, active = well fitted curve in the direction sought with a large enough effect; inconclusive = small, poorly fitted or top-dose-only effect, or another doubt; inactive = no such curve, though single readings can be large; an effect the other way counts as inactive or inconclusive. Potency is read from the fitted curve at half-maximal effect.

SMILES | SMN2 splice up | KinaseGlo FLuc | Rab9 prom act | NPC1 prom act | FLuc counter
Cc1ccc(NC(=O)N2CCN(Cc3nc4ccc(C)cc4o3)CC2)cc1 | . | . | . | . | -4%
O=C(Nc1ccc(Cl)cc1F)c1ccccc1Br | 11µM* | -3% | 2.2µM* | 1.8µM* | 11µM*
Cc1cccc(NC(=O)C2=C(O)c3ccccc3N(C)S2(=O)=O)c1 | 14% | 3% | 1% | 1% | 17µM*
N#Cc1cc2sc3nc4ccccc4n3c2cc1C#N | 8% | 0% | -4% | -1% | 2%[2.3 µM]
O=C(CCn1cnc2onc(-c3ccc(F)cc3)c2c1=O)N1CCN(c2ccccc2F)CC1 | . | . | . | . | -1%
Cc1ccc2sc(NNC(=O)C3COc4ccccc4O3)nc2c1C (centres undefined) | 10µM* | 1% | 2% | -1% | 0%
C/C(=N/NC(=O)c1ccc(C)s1)c1cccc(NC(=O)COc2ccc(Cl)cc2C)c1 | -8% | 2% | 3% | 26% | 5.4µM*
COc1ccccc1NC(=O)C(=O)NCCCN1CCCC1=O | . | . | 23% | 11% | -15%
O=C(COc1ccccc1[N+](=O)[O-])Nc1cccnc1 | . | . | ? | 29% | ?
COc1ccc(/C=C2\CCC(C3CCCC3)C2=O)c(OC)c1OC (centres undefined) | . | . | 0%[1.84 µM] | -4% | 24µM*
Cc1onc(-c2ccc3c(c2)OCO3)c1-c1ccc2[nH]ccc2c1 | . | . | ? | 2% | 0%
N#C/C(=C/c1ccc([N+](=O)[O-])cc1)C(=O)Nc1ccccc1O | -3% | -5% | -2% | 0% | ?
Cc1cn2c(=O)c(S(=O)(=O)NC(C)c3ccccc3)c(C)nc2s1 (centres undefined) | . | . | . | . | -2%
COc1ccc(C(=O)Nc2cnc3ccccn3c2=O)cc1 | 18µM* | -3% | 3.5µM* | 2.8µM* | 17µM*
O=C(NCCCN1CCOCC1)c1cc(-c2ccc(F)cc2)nc2ccccc12 | . | . | -1% | 0% | ?
CC(C)c1cc(C(=O)Nc2ccc3c(c2)OCO3)no1 | 7.1µM* | -6% | 1.6µM* | 2.8µM* | 3.4µM*
O=C1/C(=C\c2ccc3c(c2)OCO3)CCC/C1=C/c1ccc2c(c1)OCO2 | -11% | -4% | 0% | -3% | ?
CCOC(=O)c1c(C)[nH]c(C=Nc2ccccc2)c1O | ? | -2% | ? | ? | 2%
Cc1cc(C(=O)COC(=O)c2cc(Cl)ccc2N)c(C)n1Cc1ccco1 | 14µM* | 1% | 2.5µM* | 3.5µM* | 2.4µM*
O=c1cc(O)c2sc3nc(-c4ccccc4)cc(C(F)(F)F)c3c2[nH]1 | -31% | 2% | 8% | 3% | -6%
COc1ccc(OC)c(-c2csc(NC(=O)Cc3ccc(F)cc3)n2)c1 | . | . | -2% | -6% | 17µM*
COc1cc2nc(SCC(=O)Nc3cccc(C)c3)n3nc(CCn4c(C)nc5ccccc54)nc3c2cc1OC | 0% | . | . | . | -3%
COc1ccccc1NC=C1C(=O)OC(C)(C)OC1=O | 9% | 7% | 9% | -4% | 11µM*
COc1cc(C(=O)NCC(c2cccnc2)N2CCc3ccccc32)cc(OC)c1OC (centres undefined) | . | . | . | . | -10%
Cc1ccc(-c2onc3ccc(C4OCCO4)cc23)cc1 | -1% | -1% | ? | 27% | 7.6µM*
SMILES | SMN2 splice up | KinaseGlo FLuc | Rab9 prom act | NPC1 prom act | FLuc counter
O=C(COC(=O)c1cc(-c2cccs2)nc2ccccc12)c1ccc(Br)cc1 | -1% | . | . | . | ?
CCc1ccccc1NC(=O)Cn1nnc(-c2nc(-c3ccc(C)cc3)no2)c1N | . | . | . | . | 1%
CSC(=S)N/N=C/c1ccccc1 | 3% | 1% | -4% | -2% | 15µM*
CC(=O)c1sc2nc(-c3ccco3)ccc2c1N | . | . | ? | ? | 3.8µM*
Cc1cc(NCc2ccccn2)n2ncc(-c3ccc(Cl)cc3)c2n1 | . | . | ? | ? | 11µM*
Nc1ccc2c(c1)C(=O)c1ccccc1C2=O | 16µM* | . | 4µM* | ? | 13µM*
CCOC1=C/C(=C/c2c(N)n3nc(-c4ccccc4)sc3nc2=O)C=CC1=O | 0% | 0% | -3% | -4% | ?
COc1ccc(-c2cc(C)no2)cc1S(=O)(=O)N1CC(C)Oc2ccccc21 (centres undefined) | . | . | . | . | 1%
CCOC(=O)c1ccc(NC(=O)CS(=O)(=O)Cc2nc(-c3ccc(C)cc3)oc2C)cc1 | -7% | . | . | . | -5%

Screening results: PubChem BioAssay, National Center for Advancing Translational Sciences (NCATS)
